Assay results from ChEMBL document CHEMBL3988442, “University of Dundee, Small-Polar-MMV Screening Library” (2021).
For some of these results: Potency and affinity values are given separately.

Assays:
Set-up in all cases: scale not given: direction of the effect not stated beside the values
[1] = target: Protein translocase subunit SecA (Escherichia coli (strain K12)) (UniProt P10408); test: Assay to Identify E. coli SecA ATPase Inhibitors; format: functional; details: 30 µM
[2] = target: T1, Ubiquitin-activating enzyme e1, putative (Leishmania donovani (strain BPK282A1)) (UniProt E9BSI1); test: Leishmania donovani Ubiquitin Activating Enzyme (LdE1); format: functional; details: 30 µM
T1 sequence (whole entry): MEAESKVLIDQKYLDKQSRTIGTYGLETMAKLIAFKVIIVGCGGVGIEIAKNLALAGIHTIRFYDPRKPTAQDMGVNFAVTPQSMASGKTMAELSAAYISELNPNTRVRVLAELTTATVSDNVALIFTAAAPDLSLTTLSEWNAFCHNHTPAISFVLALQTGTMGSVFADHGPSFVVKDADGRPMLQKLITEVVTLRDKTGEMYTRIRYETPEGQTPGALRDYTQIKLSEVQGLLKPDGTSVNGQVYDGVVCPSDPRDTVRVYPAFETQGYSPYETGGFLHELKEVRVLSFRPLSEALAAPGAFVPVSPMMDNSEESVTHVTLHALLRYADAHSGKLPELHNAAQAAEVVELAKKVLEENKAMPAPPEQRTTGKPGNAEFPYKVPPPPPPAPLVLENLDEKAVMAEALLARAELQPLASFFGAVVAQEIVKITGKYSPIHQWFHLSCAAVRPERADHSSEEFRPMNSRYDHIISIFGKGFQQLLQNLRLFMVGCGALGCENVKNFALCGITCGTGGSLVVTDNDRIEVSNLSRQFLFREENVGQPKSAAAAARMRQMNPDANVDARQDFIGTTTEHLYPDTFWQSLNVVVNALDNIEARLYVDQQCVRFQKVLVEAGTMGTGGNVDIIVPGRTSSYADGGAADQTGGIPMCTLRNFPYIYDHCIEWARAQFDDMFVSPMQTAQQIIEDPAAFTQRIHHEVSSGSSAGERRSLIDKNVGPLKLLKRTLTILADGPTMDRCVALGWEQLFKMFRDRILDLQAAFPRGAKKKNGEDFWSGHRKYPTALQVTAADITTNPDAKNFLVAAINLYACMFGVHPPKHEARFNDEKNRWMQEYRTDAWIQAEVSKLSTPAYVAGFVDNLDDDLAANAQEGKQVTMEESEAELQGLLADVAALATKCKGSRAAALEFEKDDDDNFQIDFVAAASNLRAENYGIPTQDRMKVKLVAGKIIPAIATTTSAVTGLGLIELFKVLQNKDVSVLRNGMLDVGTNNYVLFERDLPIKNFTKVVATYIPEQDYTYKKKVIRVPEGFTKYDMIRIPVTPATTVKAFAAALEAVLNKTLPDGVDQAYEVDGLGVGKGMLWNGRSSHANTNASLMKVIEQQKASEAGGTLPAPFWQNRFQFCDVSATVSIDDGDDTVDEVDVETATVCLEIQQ

[3] = target: AMP-activated protein kinase, AMPK (Homo sapiens) (UniProt P54646+O43741+P54619+Q9UGJ0+Q9Y478+Q13131+Q9UGI9); test: AMP-dependent Kinase enzyme assay. An in vitro enzyme assay that detects ADP turnover that is directly proportional to AMPK activity. This uses naive AMPK that is activated during the assay with MK-8722; format: functional; details: 30 µM
[4] = target: Sialic acid-binding Ig-like lectin 9 (Homo sapiens) (UniProt Q9Y336); test: Hs-Siglec9 ALPHAscreen SOP 20170721; details: 10 µM
Trypanosoma cruzi = test: Trypanosoma cruzi phosphomannomutase and mannose-1-phosphate guanylyltransferase assay; format: functional; details: 10 µM
[5] = target: T2, Arginase-2, mitochondrial (Homo sapiens) (UniProt P78540); test: in vitro enzyme assay to detect the production of urea directly proportional to the activity of Arginase II; format: functional; details: 33.3 µM; further: in the data most compounds retested in dose-response had high values
T2 sequence (whole entry): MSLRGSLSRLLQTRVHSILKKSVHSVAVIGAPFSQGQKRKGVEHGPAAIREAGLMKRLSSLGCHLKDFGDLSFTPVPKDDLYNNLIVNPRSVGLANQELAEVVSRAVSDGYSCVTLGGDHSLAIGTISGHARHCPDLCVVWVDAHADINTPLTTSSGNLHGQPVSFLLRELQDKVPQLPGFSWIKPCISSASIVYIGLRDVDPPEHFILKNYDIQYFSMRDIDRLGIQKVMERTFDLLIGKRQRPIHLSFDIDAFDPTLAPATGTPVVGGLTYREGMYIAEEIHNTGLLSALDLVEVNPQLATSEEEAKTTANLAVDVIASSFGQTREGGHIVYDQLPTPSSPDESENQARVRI

[6] = target: T3, Proteasome subunit beta (Trypanosoma cruzi) (UniProt O96673); test: Trypanosoma cruzi proteasome chymotrypsin-like activity (TcProtChymo) assay.; further: in the data most compounds retested in dose-response had high values; format: functional; details: 9.37 µM
T3 sequence (whole entry): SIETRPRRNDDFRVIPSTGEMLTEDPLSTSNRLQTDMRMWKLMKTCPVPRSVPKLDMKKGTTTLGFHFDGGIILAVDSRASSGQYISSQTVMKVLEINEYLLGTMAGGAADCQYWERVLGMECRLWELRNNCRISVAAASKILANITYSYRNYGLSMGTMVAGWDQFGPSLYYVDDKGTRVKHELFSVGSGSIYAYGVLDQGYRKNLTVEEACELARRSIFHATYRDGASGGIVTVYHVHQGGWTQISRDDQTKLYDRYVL

Homo sapiens = species on record: Homo sapiens; test: To identify inhibition of the IFN signalling (Jak-Stat) pathway via expression of an eGFP reporter gene under the control of an IFN-stimulated response element (ISRE) containing MxA promoter.; format: functional; details: 30 µM
[7] = target: T4, Tyrosyl-tRNA synthetase, putative (Trypanosoma cruzi (strain CL Brener)) (UniProt Q4DSP6); test: Trypanosoma cruzi tyrosyl tRNA synthetase (TcYRS) _High Tyrosine SOP; format: functional; details: 30 µM; further: in the data most compounds retested in dose-response had high values
T4 sequence (whole entry): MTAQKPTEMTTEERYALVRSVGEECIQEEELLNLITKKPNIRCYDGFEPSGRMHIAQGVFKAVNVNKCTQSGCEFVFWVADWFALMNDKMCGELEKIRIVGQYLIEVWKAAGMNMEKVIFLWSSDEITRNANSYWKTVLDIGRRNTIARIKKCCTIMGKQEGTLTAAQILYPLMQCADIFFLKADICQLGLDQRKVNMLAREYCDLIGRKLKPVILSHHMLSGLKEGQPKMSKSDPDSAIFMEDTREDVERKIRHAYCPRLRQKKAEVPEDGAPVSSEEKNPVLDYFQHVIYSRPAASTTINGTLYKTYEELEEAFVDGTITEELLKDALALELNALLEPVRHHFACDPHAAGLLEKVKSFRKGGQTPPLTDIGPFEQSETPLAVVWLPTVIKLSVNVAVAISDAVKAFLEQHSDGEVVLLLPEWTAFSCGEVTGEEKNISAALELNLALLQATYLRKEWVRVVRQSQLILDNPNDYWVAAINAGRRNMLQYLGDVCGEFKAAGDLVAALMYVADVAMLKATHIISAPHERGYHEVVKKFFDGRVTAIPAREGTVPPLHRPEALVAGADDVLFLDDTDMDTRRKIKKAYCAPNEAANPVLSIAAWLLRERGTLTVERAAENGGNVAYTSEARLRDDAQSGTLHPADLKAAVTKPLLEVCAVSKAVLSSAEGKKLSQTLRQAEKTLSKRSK

[8] = target: T4, Tyrosyl-tRNA synthetase, putative (Trypanosoma cruzi (strain CL Brener)); test: Trypanosoma cruzi tyrosyl tRNA synthetase (TcYRS) SOP; format: functional; details: 30 µM
[9] = target: Chromo domain-containing protein 1 (Saccharomyces cerevisiae (strain ATCC 204508 / S288c) (Baker's yeast)) (UniProt P32657); test: ScCHD-1 Enzyme Inhibition Assay; format: functional; details: 30 µM; further: in the data most compounds retested in dose-response had high values
Chromo domain-containing protein 1 (Saccharomyces cerevisiae (strain ATCC 204508 / S288c) (Baker's yeast)), sequence (P32657 whole entry, the tested form may be a part): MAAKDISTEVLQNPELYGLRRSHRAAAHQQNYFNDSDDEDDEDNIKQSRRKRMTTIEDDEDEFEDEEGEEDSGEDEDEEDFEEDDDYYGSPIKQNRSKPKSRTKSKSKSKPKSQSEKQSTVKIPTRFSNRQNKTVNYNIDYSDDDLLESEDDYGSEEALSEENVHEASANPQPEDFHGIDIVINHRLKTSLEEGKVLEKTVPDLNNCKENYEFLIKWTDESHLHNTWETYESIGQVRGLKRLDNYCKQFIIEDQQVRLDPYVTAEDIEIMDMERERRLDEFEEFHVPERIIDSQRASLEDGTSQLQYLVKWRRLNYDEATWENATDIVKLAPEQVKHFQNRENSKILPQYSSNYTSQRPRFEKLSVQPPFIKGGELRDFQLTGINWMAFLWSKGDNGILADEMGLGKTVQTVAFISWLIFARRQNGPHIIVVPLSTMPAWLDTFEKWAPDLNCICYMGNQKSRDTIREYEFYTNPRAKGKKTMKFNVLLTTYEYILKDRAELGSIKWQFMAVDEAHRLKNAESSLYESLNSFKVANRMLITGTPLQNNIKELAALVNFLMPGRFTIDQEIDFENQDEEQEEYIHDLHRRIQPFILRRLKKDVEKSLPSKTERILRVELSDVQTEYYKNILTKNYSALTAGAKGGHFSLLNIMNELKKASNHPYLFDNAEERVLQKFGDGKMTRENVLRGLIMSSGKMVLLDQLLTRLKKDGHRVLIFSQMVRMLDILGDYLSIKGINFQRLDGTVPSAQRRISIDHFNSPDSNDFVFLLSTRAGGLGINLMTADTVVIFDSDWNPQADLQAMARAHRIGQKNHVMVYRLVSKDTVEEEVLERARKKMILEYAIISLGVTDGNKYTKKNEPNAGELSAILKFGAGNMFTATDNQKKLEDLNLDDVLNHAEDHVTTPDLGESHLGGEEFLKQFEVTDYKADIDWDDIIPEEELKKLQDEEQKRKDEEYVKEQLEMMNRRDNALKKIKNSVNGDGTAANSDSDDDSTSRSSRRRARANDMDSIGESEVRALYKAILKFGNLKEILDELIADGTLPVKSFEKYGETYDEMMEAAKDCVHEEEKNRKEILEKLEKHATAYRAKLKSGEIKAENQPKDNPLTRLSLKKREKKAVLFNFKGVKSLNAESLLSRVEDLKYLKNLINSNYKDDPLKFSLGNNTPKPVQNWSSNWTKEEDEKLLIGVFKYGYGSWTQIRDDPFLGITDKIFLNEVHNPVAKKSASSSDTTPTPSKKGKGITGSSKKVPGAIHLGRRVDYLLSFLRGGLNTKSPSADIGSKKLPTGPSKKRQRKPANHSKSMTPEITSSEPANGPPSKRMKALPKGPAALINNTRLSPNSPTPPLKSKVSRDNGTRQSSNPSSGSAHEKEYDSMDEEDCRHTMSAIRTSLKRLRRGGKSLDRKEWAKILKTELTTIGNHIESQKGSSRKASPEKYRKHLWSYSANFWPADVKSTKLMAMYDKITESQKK

Sialic acid-binding Ig-like lectin 9 (Homo sapiens), sequence (Q9Y336 whole entry): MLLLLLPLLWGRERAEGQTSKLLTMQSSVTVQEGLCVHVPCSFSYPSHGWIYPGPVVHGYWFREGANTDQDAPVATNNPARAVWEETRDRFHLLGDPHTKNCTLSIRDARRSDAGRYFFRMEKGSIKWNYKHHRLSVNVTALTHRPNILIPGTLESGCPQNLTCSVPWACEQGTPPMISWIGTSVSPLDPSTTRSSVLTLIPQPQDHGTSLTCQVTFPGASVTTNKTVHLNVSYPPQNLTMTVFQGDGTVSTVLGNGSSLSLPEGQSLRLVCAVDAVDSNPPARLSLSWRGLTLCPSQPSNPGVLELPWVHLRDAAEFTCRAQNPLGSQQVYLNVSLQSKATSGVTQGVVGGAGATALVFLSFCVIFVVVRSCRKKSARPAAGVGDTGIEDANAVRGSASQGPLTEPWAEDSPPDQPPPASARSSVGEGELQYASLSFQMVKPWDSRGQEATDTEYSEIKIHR
Protein translocase subunit SecA (Escherichia coli (strain K12)), sequence (P10408 whole entry): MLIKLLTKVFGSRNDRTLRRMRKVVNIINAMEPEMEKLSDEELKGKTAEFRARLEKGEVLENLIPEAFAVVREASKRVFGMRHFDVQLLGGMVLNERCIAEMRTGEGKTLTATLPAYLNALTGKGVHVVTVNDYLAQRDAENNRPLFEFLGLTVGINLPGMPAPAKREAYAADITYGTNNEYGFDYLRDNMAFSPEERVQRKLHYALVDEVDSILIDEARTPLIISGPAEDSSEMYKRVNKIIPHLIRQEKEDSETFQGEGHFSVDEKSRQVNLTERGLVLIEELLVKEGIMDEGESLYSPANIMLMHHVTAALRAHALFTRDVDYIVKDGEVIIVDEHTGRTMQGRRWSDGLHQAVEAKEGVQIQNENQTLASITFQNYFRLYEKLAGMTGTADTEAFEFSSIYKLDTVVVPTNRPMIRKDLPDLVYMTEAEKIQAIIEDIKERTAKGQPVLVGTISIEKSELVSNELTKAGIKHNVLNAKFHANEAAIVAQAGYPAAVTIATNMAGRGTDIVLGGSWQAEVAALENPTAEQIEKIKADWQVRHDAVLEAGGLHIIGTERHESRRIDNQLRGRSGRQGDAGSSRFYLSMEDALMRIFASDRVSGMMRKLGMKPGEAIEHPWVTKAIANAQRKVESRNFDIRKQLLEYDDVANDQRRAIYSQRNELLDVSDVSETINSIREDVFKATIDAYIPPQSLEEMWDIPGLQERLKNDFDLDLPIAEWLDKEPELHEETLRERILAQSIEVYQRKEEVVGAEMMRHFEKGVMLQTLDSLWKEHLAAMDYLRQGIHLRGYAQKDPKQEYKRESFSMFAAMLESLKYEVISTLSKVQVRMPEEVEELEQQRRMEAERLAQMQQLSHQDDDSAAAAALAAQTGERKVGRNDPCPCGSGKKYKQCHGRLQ

## CCN(CC)CCNC(=O)c1cnc(C(C)(C)C)s1
[1]
  Percent Effect: -3.73%
[2]
  Percent Effect: 0%
[3]
  Percent Effect: 2.58%
[4]
  Percent Effect: -11.2%
Trypanosoma cruzi
  Percent Effect: -3.64%
[5]
  Percent Effect: 2.88%
[6]
  Percent Effect: 8.21%
Homo sapiens
  Percent Effect: 0.408%
[7]
  Percent Effect: 0.493%
[8]
  Percent Effect: -6.17%
[9]
  Percent Effect: -0.603%

## CCCNC(=O)CNc1cc(C#N)ccc1OCC
[1]
  Percent Effect: -6.04%
[2]
  Percent Effect: 22.8%
[3]
  Percent Effect: -6.15%
[4]
  Percent Effect: 3.16%
Trypanosoma cruzi
  Percent Effect: 4.82%
[5]
  Percent Effect: -6.46%
[6]
  Percent Effect: 11.7%
Homo sapiens
  Percent Effect: 11.7%
[7]
  Percent Effect: 4.43%
[8]
  Percent Effect: 21.5%
[9]
  Percent Effect: -7.89%

## Cc1cc(CN2CCc3nn(C)c(=O)cc3C2)on1
[1]
  Percent Effect: -2.46%
[2]
  Percent Effect: 12.5%
[3]
  Percent Effect: -228%
[4]
  Percent Effect: -1.88%
Trypanosoma cruzi
  Percent Effect: -0.0972%
[5]
  Percent Effect: 4.86%
[6]
  Percent Effect: 6.84%
Homo sapiens
  Percent Effect: -5.36%
[7]
  Percent Effect: -3.16%
[8]
  Percent Effect: -7.69%
[9]
  Percent Effect: -2.45%

## CCCC(C)CN1CCC(n2cc(C3CCCC3)nn2)CC1 (stereo unspecified)
[1]
  Percent Effect: -5.89%
[2]
  Percent Effect: 13.3%
[3]
  Percent Effect: -5.31%
[4]
  Percent Effect: 18.9%
Trypanosoma cruzi
  Percent Effect: 9.45%
[5]
  Percent Effect: 10.4%
[6]
  Percent Effect: 9.07%
Homo sapiens
  Percent Effect: 7.54%
[7]
  Percent Effect: 6.01%
[8]
  Percent Effect: 11.1%
[9]
  Percent Effect: -4.05%

## CCCn1nc(C)c(CNC(=O)C2COc3c(cccc3OC)C2)c1C (stereo unspecified)
[1]
  Percent Effect: -3.57%
[2]
  Percent Effect: 2.74%
[3]
  Percent Effect: -2.55%
[4]
  Percent Effect: 6.74%
Trypanosoma cruzi
  Percent Effect: 1.19%
[5]
  Percent Effect: -5.59%
[6]
  Percent Effect: 15.5%
Homo sapiens
  Percent Effect: 10.2%
[7]
  Percent Effect: 6.25%
[8]
  Percent Effect: 16.1%
[9]
  Percent Effect: -3.25%

## O=C(Cn1ccc2ccc(Br)cc21)NCc1ccc(C(=O)O)cc1
[1]
  Percent Effect: -2.06%
[2]
  Percent Effect: -5.26%
[3]
  Percent Effect: 4.18%
[4]
  Percent Effect: -0.116%
Trypanosoma cruzi
  Percent Effect: -7.69%
[5]
  Percent Effect: -3.55%
[6]
  Percent Effect: 9.88%
Homo sapiens
  Percent Effect: -5.25%
[7]
  Percent Effect: -10.6%
[8]
  Percent Effect: -13%
[9]
  Percent Effect: -4.34%

## O=C(C1=CCCC1)N1CCO[C@H]2[C@@H](OCC3CC3)CC[C@@H]21
[1]
  Percent Effect: -3.62%
[2]
  Percent Effect: 18.7%
[3]
  Percent Effect: -4.28%
[4]
  Percent Effect: -6.26%
Trypanosoma cruzi
  Percent Effect: 2.51%
[5]
  Percent Effect: -51.1%
[6]
  Percent Effect: 18.3%
Homo sapiens
  Percent Effect: -0.0365%
[7]
  Percent Effect: 5.21%
[8]
  Percent Effect: 22.5%
[9]
  Percent Effect: -7.27%

## CCc1nnc2n1CCN(CCS(=O)(=O)c1ccccc1)C2
[1]
  Percent Effect: -7.25%
[2]
  Percent Effect: 13%
[3]
  Percent Effect: 6.16%
[4]
  Percent Effect: 15.6%
Trypanosoma cruzi
  Percent Effect: -3.37%
[5]
  Percent Effect: 1.07%
[6]
  Percent Effect: -2.87%
Homo sapiens
  Percent Effect: 4.97%
[7]
  Percent Effect: 0.971%
[8]
  Percent Effect: 7.32%
[9]
  Percent Effect: -3.89%

## COCC1c2c(cnn2C)CCN1Cc1ccoc1 (stereo unspecified)
[1]
  Percent Effect: -4.26%
[2]
  Percent Effect: -2.7%
[3]
  Percent Effect: 3.57%
[4]
  Percent Effect: 2.05%
Trypanosoma cruzi
  Percent Effect: -1.95%
[5]
  Percent Effect: -1.67%
[6]
  Percent Effect: 0.0845%
Homo sapiens
  Percent Effect: -9.84%
[7]
  Percent Effect: 0.99%
[8]
  Percent Effect: 3.66%
[9]
  Percent Effect: 2.42%

## CN(Cc1ccco1)C(=O)[C@H]1CSCN1C(=O)OC(C)(C)C
[1]
  Percent Effect: -4.45%
[2]
  Percent Effect: 15.8%
[3]
  Percent Effect: -5.01%
[4]
  Percent Effect: 13.2%
Trypanosoma cruzi
  Percent Effect: 5.7%
[5]
  Percent Effect: -4.32%
[6]
  Percent Effect: 8.21%
Homo sapiens
  Percent Effect: -0.327%
[7]
  Percent Effect: 4.43%
[8]
  Percent Effect: 13.6%
[9]
  Percent Effect: -3.35%

## COCCc1noc(CN(C)C2CCCN(c3ccc(C)nn3)C2)n1 (stereo unspecified)
[1]
  Percent Effect: -2.39%
[2]
  Percent Effect: 2.67%
[3]
  Percent Effect: -6.26%
[4]
  Percent Effect: 0.801%
Trypanosoma cruzi
  Percent Effect: 3.41%
[5]
  Percent Effect: 1.56%
[6]
  Percent Effect: 11.9%
Homo sapiens
  Percent Effect: -8.02%
[7]
  Percent Effect: 4.92%
[8]
  Percent Effect: 6.17%
[9]
  Percent Effect: -2.05%
